# In PubChem BioAssay (NCATS):
# Values joined by “and” are separate entries in the source; they are usually repeats but may differ in a detail not shown here. Equal entries are not always repeated. Records with an inconclusive call do not appear. A number with no mark means an inactive call. Active and inactive are the calls of the source. Calls come from the whole dose curve; as a rule, active = well fitted curve in the direction sought with a large enough effect; inconclusive = small, poorly fitted or top-dose-only effect, or another doubt; inactive = no such curve, though single readings can be large or run the other way.
# Assay: qHTS Assay for Identifying Gametocytocidal Compounds (AID 743244);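 for max response: actives lower the fluorescent signal which means gametocytes are killed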
# Conditions: P. falciparum 3D7 stage III-V gametocytes, alamarBlue, 72 h; max response: hits give low values
# How it was run: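 P. falciparum 3D7 stage III–V gametocytes (20,000 cells/well) were exposed to compounds for 72 h at 37 °C, 5% CO2. AlamarBlue was then added for 24 h; decreased resorufin fluorescence (Ex 525/Em 598 nm) indicated loss of viability.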
# % is set by controls: 0 for no effect and ±100 for the full control effect; potency is the fitted concentration of half-maximal effect.
Compound,max response,Potency
CNS(=O)(=O)CCc1ccc2[nH]cc(C3CCN(C)CC3)c2c1,4.41%,
NC(=O)N1c2ccccc2CC(=O)c2ccccc21,34.3%,
O=P(O)(O)C(O)(Cc1cccnc1)P(=O)(O)O,8.36%,
Nc1nc(=S)c2[nH]cnc2[nH]1,3.77% and 7.36%,
CC(C)(C#N)c1cc(Cn2cncn2)cc(C(C)(C)C#N)c1,7.01%,
CCCCOc1ccc(CC(=O)NO)cc1,1.51%,
CC(C)(Sc1cc(C(C)(C)C)c(O)c(C(C)(C)C)c1)Sc1cc(C(C)(C)C)c(O)c(C(C)(C)C)c1,-1.03%,
CS(=O)(=O)c1ccc([C@@H](O)[C@@H](CO)NC(=O)C(Cl)Cl)cc1,8.86%,
CCCOc1ccc(C(=O)OCCN(CC)CC)cc1N,14.8%,
N[C@@H](C(=O)N[C@@H]1C(=O)N2C(C(=O)O)=C(Cl)CS[C@H]12)c1ccccc1,19.9%,
CCOC(=O)[C@H](CCc1ccccc1)N[C@H]1CS[C@H](c2cccs2)CN(CC(=O)O)C1=O,3.7%,
CCOc1cc(N)c(Cl)cc1C(=O)NCC1CN(Cc2ccc(F)cc2)CCO1 (stereo not given),1.28%,
CCc1c2c(nc3ccc(OC(=O)N4CCC(N5CCCCC5)CC4)cc13)-c1cc3c(c(=O)n1C2)COC(=O)[C@]3(O)CC,2.43%,
CCn1cc(C(=O)O)c(=O)c2cc(F)c(N3CCNCC3)cc21,1.43% and -0.58%,
CN(C)CCc1c[nH]c2ccc(CS(=O)(=O)N3CCCC3)cc12,1.18%,
CCN(C)C(=O)Oc1cccc([C@H](C)N(C)C)c1,-3.35%,
COC(=O)Nc1nc2ccc(C(=O)c3ccccc3)cc2[nH]1,-6.13%,
CN(Cc1cc(Br)cc(Br)c1N)C1CCCCC1,-1.96%,

Compound,max response,Potency
CCCN[C@H]1CCc2nc(N)sc2C1,-5.22%,
CC(C)C1CCC(C(=O)N[C@H](Cc2ccccc2)C(=O)O)CC1 (stereo not given in full),6.84%,
Nc1ccc(S(=O)(=O)Nc2ccccn2)cc1,3.9%,
CC(C)(C)C(=O)OCOP(=O)(COCCn1cnc2c(N)ncnc21)OCOC(=O)C(C)(C)C,4.48%,
CCOCC(O)COc1ccc(NC(=O)CC[S+](C)C)cc1 (stereo not given),2.79%,
CC1(C)[C@H](C(=O)O)N2C(=O)C[C@H]2S1(=O)=O,0.138%,
CC[C@H](NC(C)C)[C@H](O)c1ccc(O)c2[nH]c(=O)ccc12,0.956%,
CNNCc1ccc(C(=O)NC(C)C)cc1,-5.75%,
CN1CCN(c2c(F)cc3c(=O)c(C(=O)O)cn4c3c2OCN4C)CC1,0.61%,
CC(C)Cn1cnc2c(N)nc3ccccc3c21,-6.2%,
Cc1cccc(Nc2ccncc2S(=O)(=O)NC(=O)NC(C)C)c1,-10.6%,
O=c1oc2c(O)c(O)cc3c(=O)oc4c(O)c(O)cc1c4c23,10.2%,
COc1cc(NS(=O)(=O)c2ccc(N)cc2)nc(OC)n1,22.6%,
CCCCCCNC(=O)n1cc(F)c(=O)[nH]c1=O,-3.88%,
CNC1CCCN(c2c(F)cc3c(=O)c(C(=O)O)cn(C4CC4)c3c2OC)C1 (stereo not given),-8.7%,
CO[C@@H]1[C@@H](OC(N)=O)[C@@H](O)[C@H](Oc2ccc3c(O)c(NC(=O)c4ccc(O)c(CC=C(C)C)c4)c(=O)oc3c2C)OC1(C)C,1.46%,
C1CCC(C(CC2CCCCN2)C2CCCCC2)CC1 (stereo not given),,10 µM (active)
